Screens (PubChem BioAssay)
A selection: hits, their analogues and other compounds. The true share with any hit is near 21%.
Cycloheximide cs: Cycloheximide Counterscreen for Small Molecule Inhibitors of Shiga Toxin; cell reporter, cycloheximide protein synthesis inhibition counterscreen; max response, %; 12% of 300,000 active; AID 2314, 2010; in the data active means max response mostly above about 13%, no sharp cut-off; inactive means mostly below about 14%; further: read at 38.3 µM for the half of the compounds with a filed dose; 0% is about no effect
HCV inhibitor: qHTS Assay for Inhibitors of Hepatitis C Virus (HCV); Potency, µM (titrated, usually from 41.8 µM), for the others: top-dose activity change, negative = inhibition, usual class: inhibitors; Huh7.5.1 HCVcc-Cre infection, luciferase reporter, 44 h; 3.4% of 340,000 active; further: potency means the concentration at half of the fitted maximal effect; on the % scale 0 is the no-effect control and ±100 the full control effect
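Compounds are dispensed onto cells plated 4 h earlier at 1,000 per well, with HCVcc-Cre virus (about 0.5 moi) added next. Following 44 h of culture, luminescent signal is measured for 15 sec after 15 min with substrate at room temperature.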
Pf growth 48h: Primary qHTS for delayed death inhibitors of the malarial parasite plastid, 48 hour incubation; P. falciparum luciferase growth in erythrocytes, 48 h; Potency, µM (titrated, usually from 28.7 µM), for the others: top-dose activity change, negative = inhibition, most hits filed as inhibitors; 5.9% of 310,000 active; AID 504832, 2011; further: potency means the concentration at half of the fitted maximal effect; on the % scale 0 is the no-effect control and ±100 the full control effect
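Luciferase-expressing parasites in RBCs, 2% Hct / 0.1% parasitemia final; RPMI 1640 + 0.5% Albumax; 37 C, 5% CO2, one generation; luminescence read-out, lower signal = inhibition.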
Shiga toxin inh: A qHTS for Small Molecule Inhibitors of Shiga Toxin | Vero cells, Shiga toxin protein synthesis inhibition reporter | inhibition, % at 38.7 µM | 9.2% of 290,000 active | AID 2315, 2010; in the data active means inhibition mostly above about 28%, no sharp cut-off; inactive means mostly below about 43%; further: 0% is about no effect
Pf growth 96h: Primary qHTS for delayed death inhibitors of the malarial parasite plastid, 96 hour incubation. P. falciparum luciferase reporter growth, 96 h. Potency, µM (doses to about 28.7 µM), without a hit: top-dose activity change, negative = inhibition, actives largely listed as inhibitors. 6.9% of 320,000 active. AID 504834, 2011; further: potency means the concentration at half of the fitted maximal effect; on the % scale 0 is the no-effect control and ±100 the full control effect
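Delayed-death screen, second-generation endpoint: infected erythrocytes, 2% hematocrit, 0.05% parasitemia final; 96 hours at 37 C, 5% CO2; luciferase detection reagent; luminescence decrease equals reduced growth.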
AMA1 RON2 block: qHTS for Inhibitors of AMA1-RON; Towards Development of Antimalarial Drug Lead: Primary Screen; Plasmodium falciparum AMA1 (3D7) - RON2 peptide interaction; AlphaScreen AMA1-biotinylated RON2 peptide binding; Potency, µM (series often up to 58.2 µM), for the others: at the highest dose activity change, negative = inhibition, usual class: inhibitors; 0.2% of 360,000 active;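 further: potency means the concentration at half of the fitted maximal effect; 0% = vehicle wells and -100% = peptide control; nearly all actives have a fitted effect of over 45% in size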
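AMA1 (3D7) with his tag at 25 nM final met compounds first, then biotinylated RON2 peptide at 25 nM; detection used donor plus acceptor beads, 10 µg/mL apiece, read by AlphaScreen after 30 min at room temperature.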
Starred values were filed as active, the others as inactive; i = inactive; u = inconclusive; x = no result shown; [ ] = another dose, or the depositor's remark. Unless noted, the call rests on the fitted dose curve; in most records, active means well fitted curve in the direction sought with a large enough effect; inconclusive means small, poorly fitted or top-dose-only effect, or another doubt; inactive means no such curve, though single readings can be large; an effect the other way counts as inactive or inconclusive.

SMILES | Cycloheximide cs | HCV inhibitor | Pf growth 48h | Shiga toxin inh | Pf growth 96h | AMA1 RON2 block
O=C(NC1CCCC1)C(c1ccccc1)N(C(=O)c1ccno1)c1ccccc1 (stereo unspecified) | -1 | 0% | -15% | 7 | 7.4µM* | 2%
CC(=O)c1ccc(NC(=O)c2ccccc2-c2ccccc2C(=O)O)cc1 | -4 | 8% | 0% | 42 | 4.7µM* | -7%
COC(=O)c1[nH]c2c(c1C)C(=O)CC(c1ccccc1)C2 (stereo unspecified) | -2 | u | u | -2 | 1% | -6%
COc1ccc(Cc2nc(-c3ccc(NC(=O)c4cccnc4)cc3)no2)cc1 | 0 | -29% | 5.2µM* | -13 | 44% | -1%
c1ccc2c(c1)OC(CCCN1CCCCC1)c1ccccc1S2 (stereo unspecified) | -5 | 25µM* | 13µM* | -8 | 10µM* | -7%
Cc1cc(NS(=O)(=O)c2ccc(NC(=O)/C=C/c3c(F)cccc3Cl)cc2)no1 | -5 | -5% | 7% | -2 | u | 4%
O=C(CSc1nnc(-c2ccccc2)n1-c1ccccc1)NCc1ccco1 | -1 | 6% | -9% | 44 | 61% | -4%
CC(=O)NCc1ccc(-c2csc(N)n2)s1 | 8 | 17% | 16% | 18 | -1% | -9%
Cc1ccc2sc(NC(=O)CSc3nc(C)cc(C)c3C#N)nc2c1 | 47* | -18% | 54% | 78* | i | -6%
O=C(Cc1cccs1)N1CCCC(c2nc3c(nnn3Cc3cccc(Cl)c3)c(=O)[nH]2)C1 (stereo unspecified) | -2 | 4% | 8.3µM* | 16 | -8% | -17%
Cc1cccc(OCC(=O)O/N=C(\N)c2ccccn2)c1 | 52* | 1% | 132% | 62* | 69% | 31%
COc1ccc2c(CN3CCN(Cc4ccccc4)CC3)cc(=O)oc2c1 | x | x | x | x | x | -6%
O=C(Cc1c(C(=O)O)[nH]c2ccccc12)Nc1ccc2c(c1)OCO2 | 6 | 13% | u | 16 | 13µM* | -11%
N#Cc1cccc(NC(=O)COC(=O)Cn2nc(-c3ccccc3)oc2=O)c1 | x | 17% | -16% | x | -1% | 22%
Clc1ccc2oc(-c3ccccn3)nc2c1 | 44* | 3% | 234% | 118* | u | 98%
Cc1ccc(C(C)C)cc1NC(=O)Nc1ccc([N+](=O)[O-])cc1 | 33 | 13µM* | 4.1µM* | 34* | 3.3µM* | -15%
C/C(=N\NC(=O)c1ccccc1OCc1ccc(F)cc1)c1ccccn1 | x | 2.8µM* | 1.5µM* | x | 4.1µM* | 95%
Cc1cc(-c2ccc(Cl)cc2)n2nc(C)cc2n1 | -2 | u | -1% | -6 | 10µM* | 19%
Cc1ccccc1N(C)C(=O)C1CCCN(c2ncnc3c2nc2n3CCCCC2)C1 (stereo unspecified) | 9 | u | u | -2 | -3% | -5%
Cn1c(=O)[nH]c(=O)c2c1nc(CN1CCN(c3cccc(Cl)c3)CC1)n2CCCc1ccccc1 | -2 | 4% | 9.3µM* | -6 | 13% | 5%
COc1ccc(C(C)(C)NC(=O)C2CCC(=O)N(CCCN3CCCC3=O)C2)cc1 (stereo unspecified) | 15 | 4% | u | -4 | u | -6%
O=C(NC1CCCCCC1)c1ccc(N2CCCC2=O)cc1 | 21 | 16% | 168% | 74* | 201% | 15%
Cc1ccc2nc(SCC(=O)N(CC(C)C)c3c(N)n(Cc4ccccc4)c(=O)[nH]c3=O)[nH]c2c1 | 9 | 8% | -3% | -9 | -14% | -11%
Cc1c(C(=O)NC(C)C)c(-c2ccccc2)nn1-c1ccccc1 | 5 | 14% | -5% | 3 | -25% | -7%
CSc1ccc(/C=C/C(=O)N2CCCN(C)CC2)cc1 | 23* | -11% | 116% | 52* | 109% | 0%
SMILES | Cycloheximide cs | HCV inhibitor | Pf growth 48h | Shiga toxin inh | Pf growth 96h | AMA1 RON2 block
O=[N+]([O-])c1cccc(-c2nc(-c3ccccc3)c(-c3cccs3)[nH]2)c1 | -2 | -12% | u | -9 | u | -2%
O=C(CSC1=NS(=O)(=O)c2cc(F)ccc2N1)NCc1ccccc1Cl | x | 5% | 3% | x | 13% | 7%
CCOP(=O)(OCC)c1ccc2c(c1)C(=O)c1ccccc1CC2 | x | x | -3% | x | 4.1µM* | x
CCC(O)C1CCN(C(=O)c2cc(COc3ccc4ncccc4c3)on2)CC1 (stereo unspecified) | -3 | 1.8µM* | 2% | -14 | -5% | 1%
Cc1cc(C)cc(OCC(=O)NN2Cc3ccccc3C2=N)c1 | 4 | 20% | x | -11 | 6.6µM* | -5%
CCCCCCCCCCCCCCCCCCNc1ccn(C2OC(COP(=O)(O)OCC3OC(n4cc(F)c(=O)[nH]c4=O)CC3O)C(O)C2O)c(=O)n1 (stereo unspecified) | x | u | x | x | x | -2%
Cc1cc(Br)ccc1SCC(=O)N1CCN(S(=O)(=O)c2ccccc2)CC1 | 33* | u | u | 38* | u | 2%
CC(NC(=O)Cn1ncc(Cl)c(Cl)c1=O)C12CC3CC(CC(C3)C1)C2 (stereo unspecified) | -8 | 10µM* | -8% | -21 | -17% | -3%[2.32 µM]
Cc1cccc(C(=O)N2CCN(c3ccc(N4CCOCC4)nn3)CC2)c1 | -1 | -5% | -18% | 12 | -25% | 7%
COC(=O)[C@H](Cc1ccccc1)NC(=O)Cn1cnc2c(NCc3ccccc3)ncnc21 | x | u | x | x | x | 4%
Fc1ccccc1Cn1nnc(-c2ccc3c(c2)OCO3)n1 | 43* | -28% | x | 88* | 289% | 28%
Cc1cc([N+](=O)[O-])ccc1NC(=O)C[n+]1ccc(N(C)C)cc1 | -2 | 6% | -12% | -3 | 26% | -14%
O=C1c2ccccc2C(c2nnnn2-c2ccc3c(c2)OCCO3)N1Cc1cccs1 (stereo unspecified) | x | x | x | x | x | 1%
O=c1cc(-c2ccc(O)cc2)oc2cc(O[C@@H]3O[C@H](CO)[C@@H](O)[C@H](O)[C@H]3O[C@@H]3OC[C@](O)(CO)[C@H]3O)cc(O)c12 | -1 | -1%[8.37 µM] | 10µM* | 11 | u | 11%
CC(=O)[C@@]1(O)CC[C@H]2[C@H]3C[C@@H](C)C4=CC(=O)C=C[C@]4(C)[C@@]3(F)[C@@H](O)C[C@]21C | x | x | -18%[12.8 µM] | x | u | x
CS(=O)(=O)N(Cc1ccccc1)c1ccc(C(=O)Nc2ccccc2Sc2ccccc2)cc1 | 0 | 7% | 12µM* | 6 | 15µM* | 17%
COc1ccc(-c2nnn(Cc3ccccc3F)n2)cc1 | 49* | 11µM* | 336% | 96* | 7% | 26%
Cc1ccc(S(=O)(=O)N2CCC(=O)N(CCOCc3ccc(Cl)cc3)CC2)cc1 | -1 | u | -7% | -9 | -19% | -5%
Cc1cc2c(s1)c1cnn(Cc3c(F)c(F)cc(F)c3F)c(=O)c1n2C | 7 | x | x | 16 | x | x
